Test results: PubChem BioAssay
The source made the active and inactive calls.

How the values were obtained:
Albumin (Bos taurus) = Albumin (Bos taurus) (UniProt P02769); assay: compounds binding labelled BSA control protein – biochemical, small-molecule microarray, Alexa647 label, 635/667 nm fluorescence, artefact control for SMM control protein annotation, profiling panel (AID 1118); conditions: BSA-A647 binding, fluorescence 635 nm, higher = more signal;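 further: score merges 667 nm emission intensity and signal-to-noise per printed compound spot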
[1] = probe aXIP binding to arrayed compounds – biochemical, NeuroSMM set, 635/667 nm fluorescence, primary screen (AID 1119); conditions: small-molecule microarray, higher = more signal, called active from +8 up or from −8 down;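 further: probe is the protein aXip251-270 applied at 1 µg/mL to compound-printed slides; binding of probe to printed compounds measured as 667 nm fluorescence plus signal to noise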
[2] = probe aNOTCH3 binding on compound microarray – biochemical, small-molecule microarray, 635/667 nm fluorescence, primary screen (AID 1120); conditions: higher = more signal;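 further: probe is a biotin-tagged antibody raised against NOTCH3 rather than NOTCH3 protein; score merges spot fluorescence near 667 nm with spot signal to noise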
[3] = probe aNOTCH2 binding on compound microarray – biochemical, small-molecule microarray, 635/667 nm fluorescence, primary screen (AID 1121); conditions: higher = more signal;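 further: score merges feature fluorescence read at 667 nm with its signal to noise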
[4] = target: Carbonic anhydrase 2 (Homo sapiens) (UniProt P00918); assay: compounds binding carbonic anhydrase 2 – biochemical, small-molecule microarray, Alexa647-labelled CAII, profiling panel (AID 1122); conditions: CAII-A647 binding fluorescence, higher = more signal
[5] = COS7 lysate on small-molecule microarray, probe aHis, 635 nm (AID 1123); conditions: COS7 cell lysate, fluorescence, higher = more signal;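 further: z-score combines 667nm fluorescence intensity with signal-to-noise per printed compound spot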
[6] = probe aLAP1 signal on lysate-treated microarray – cell lysate, small-molecule microarray, COS7 lysate, primary screen (AID 1124); conditions: probe aLAP1, fluorescence, higher = more signal;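 further: lysate comes from COS7 cells expressing LAP1 and is applied at 0.3 µg/mL; score merges spot fluorescence near 667 nm with signal-to-noise over triplicate slides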
Sam68 (KHDRBS1) = assay: compounds binding KHDRBS1 protein – biochemical, small-molecule microarray, 635 nm fluorescence, primary screen (AID 1125); conditions: higher = more signal;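 further: score merges 667 nm channel intensity with signal to noise over triplicate slides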
[7] = tested on: Chordin-like protein 2 (CHRDL2); assay: compounds binding chordin-like 2 – biochemical, small-molecule microarray, 635 nm fluorescence, primary screen (AID 1126); conditions: fluorescence 635 nm, higher = more signal;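 further: printed compound slides probed with Chrdl2 protein at 4 µg/mL for 1 h at 4 C; score merges 667 nm emission intensity with signal to noise over three replicate slides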
[8] = target: Concanavalin-A (Canavalia ensiformis) (UniProt P02866); assay: compounds binding concanavalin A lectin – biochemical, small-molecule microarray, Alexa647 label, 635 nm, artefact control for SMM control protein annotation, primary screen (AID 1127); conditions: ConA-A647 binding fluorescence, higher = more signal;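 further: z combines 667 nm emission intensity with signal-to-noise across three replicate slides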
[9] = compounds binding Alexa647 anti-His antibody – biochemical, small-molecule microarray, 635 nm fluorescence, artefact control for SMM control protein annotation, primary screen (AID 1128); conditions: higher = more signal;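 further: score merges feature fluorescence with signal-to-noise for each printed compound spot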
[10] = tested on: Human papillomavirus type 1a E7 protein (residues 1-88); assay: HPV1a E7 small-molecule binders, primary screen, biochemical, small-molecule microarray, residues 1-88, 635 nm (AID 1129); conditions: small-molecule microarray binding, fluorescence 635 nm; higher = more signal
[11] = target: Focal adhesion kinase 1 (Homo sapiens) (UniProt Q05397); assay: PTK2 protein binding on printed compound slides – biochemical, small-molecule microarray, 635/667 nm fluorescence, BSA, DTT, primary screen (AID 1130); conditions: 635 nm fluorescence, higher = more signal;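 further: composite of spot emission at 667 nm and signal to noise over triplicate slides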
[12] = tested on: Fibrinogen (Alexa647-labelled); assay: Alexa647-fibrinogen binding to printed small molecules – biochemical, small-molecule microarray, 635/667 nm fluorescence, artefact control for SMM control-protein annotation, profiling panel (AID 1131); conditions: fibrinogen-A647 binding fluorescence, higher = more signal;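 further: z-score merges 667 nm fluorescence with per-spot signal-to-noise over triplicate slides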
[13] = target: Follistatin (Homo sapiens) (UniProt P19883); assay: FST protein binding to printed compounds – biochemical, small-molecule microarray, 635/667 nm fluorescence, primary screen (AID 1132); conditions: 635 nm fluorescence, higher = more signal
[14] = target: Fibroblast growth factor 2 (Homo sapiens) (UniProt P09038); assay: basic fibroblast growth factor binding to printed compounds – biochemical, small-molecule microarray, 635/667 nm fluorescence, primary screen (AID 1133); conditions: FGF2, fluorescence 635/667, higher = more signal
[15] = JC-1 mitochondrial potential readout, lung cancer cells – cell-based, A549, JC-1 fluorescence, basal, 24 h, 100 nL, profiling panel (AID 1138); conditions: higher = more signal;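 further: A549 lung adenocarcinoma cells under basal conditions with no added stimulus; test concentration not given here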
Lefty1 = Lefty1 protein binding to printed compounds – biochemical, small-molecule microarray, 635/667 nm fluorescence, primary screen (AID 1139); conditions: fluorescence 635/667, higher = more signal
[16] = tested on: wheat germ agglutinin (Triticum aestivum), Alexa647-labelled; assay: Alexa647-WGA lectin binding to printed small molecules – biochemical, small-molecule microarray, 635/667 nm fluorescence, artefact control for SMM control-protein annotation, profiling panel (AID 1140); conditions: WGA-A647 binding, 635 nm fluorescence, higher = more signal;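 further: score merges 667 nm feature emission with signal to noise over triplicate slides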
[17] = target: Luciferin 4-monooxygenase (Photinus pyralis) (UniProt P08659); assay: inhibition of purified Photinus pyralis luciferase – biochemical, luminescence, purified enzyme, 2006 set, primary screen (AID 1141); conditions: purified firefly luciferase, SteadyGlo luminescence, 30 min; higher = more signal, called active from +8 up or from −8 down;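 further: cell-free assay with purified firefly luciferase at 100 ng per well in PBS; test concentration not given here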
Luciferin 4-monooxygenase (Photinus pyralis), sequence (P08659 whole entry, looked up): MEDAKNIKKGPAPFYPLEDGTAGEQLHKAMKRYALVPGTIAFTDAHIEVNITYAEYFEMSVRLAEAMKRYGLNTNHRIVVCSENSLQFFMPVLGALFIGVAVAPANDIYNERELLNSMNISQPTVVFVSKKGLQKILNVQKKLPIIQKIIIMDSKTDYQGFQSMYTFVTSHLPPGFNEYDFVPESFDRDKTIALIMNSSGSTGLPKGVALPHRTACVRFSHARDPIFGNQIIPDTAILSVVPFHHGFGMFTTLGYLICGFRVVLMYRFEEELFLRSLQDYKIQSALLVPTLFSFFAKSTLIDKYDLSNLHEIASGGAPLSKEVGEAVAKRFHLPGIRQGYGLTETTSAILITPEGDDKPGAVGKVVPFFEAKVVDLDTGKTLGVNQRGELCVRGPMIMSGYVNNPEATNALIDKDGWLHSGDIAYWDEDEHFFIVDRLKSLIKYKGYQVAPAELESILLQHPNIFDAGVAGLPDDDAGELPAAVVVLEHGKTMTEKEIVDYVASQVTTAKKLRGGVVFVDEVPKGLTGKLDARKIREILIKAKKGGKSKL

Focal adhesion kinase 1 (Homo sapiens), sequence (Q05397 whole entry, looked up): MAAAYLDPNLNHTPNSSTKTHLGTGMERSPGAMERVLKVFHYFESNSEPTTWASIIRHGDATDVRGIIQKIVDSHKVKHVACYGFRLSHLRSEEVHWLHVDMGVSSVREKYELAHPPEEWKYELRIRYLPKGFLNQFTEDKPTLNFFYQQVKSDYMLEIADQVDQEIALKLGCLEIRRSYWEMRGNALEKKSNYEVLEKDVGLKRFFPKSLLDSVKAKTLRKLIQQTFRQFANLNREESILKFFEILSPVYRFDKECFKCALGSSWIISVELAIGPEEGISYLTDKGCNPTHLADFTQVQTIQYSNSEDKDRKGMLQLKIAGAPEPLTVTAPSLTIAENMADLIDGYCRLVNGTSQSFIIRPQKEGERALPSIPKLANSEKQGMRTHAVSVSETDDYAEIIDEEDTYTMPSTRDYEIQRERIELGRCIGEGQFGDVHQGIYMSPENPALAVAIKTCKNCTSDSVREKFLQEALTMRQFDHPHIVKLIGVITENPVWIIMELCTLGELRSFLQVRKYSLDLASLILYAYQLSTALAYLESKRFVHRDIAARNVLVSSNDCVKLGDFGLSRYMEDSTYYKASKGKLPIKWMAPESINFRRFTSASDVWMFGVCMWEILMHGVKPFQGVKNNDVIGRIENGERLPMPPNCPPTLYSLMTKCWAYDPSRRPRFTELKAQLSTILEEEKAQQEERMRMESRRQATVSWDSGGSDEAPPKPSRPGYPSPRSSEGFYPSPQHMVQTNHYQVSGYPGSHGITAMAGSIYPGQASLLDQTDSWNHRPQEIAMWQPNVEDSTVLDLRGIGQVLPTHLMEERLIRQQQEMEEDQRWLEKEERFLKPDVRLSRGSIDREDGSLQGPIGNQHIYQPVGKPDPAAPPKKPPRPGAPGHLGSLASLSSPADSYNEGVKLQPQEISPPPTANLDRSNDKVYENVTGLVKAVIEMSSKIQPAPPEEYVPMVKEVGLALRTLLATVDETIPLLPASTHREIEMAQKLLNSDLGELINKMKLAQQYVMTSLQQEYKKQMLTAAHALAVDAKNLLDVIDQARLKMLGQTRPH
Fibroblast growth factor 2 (Homo sapiens), sequence (P09038 whole entry, looked up): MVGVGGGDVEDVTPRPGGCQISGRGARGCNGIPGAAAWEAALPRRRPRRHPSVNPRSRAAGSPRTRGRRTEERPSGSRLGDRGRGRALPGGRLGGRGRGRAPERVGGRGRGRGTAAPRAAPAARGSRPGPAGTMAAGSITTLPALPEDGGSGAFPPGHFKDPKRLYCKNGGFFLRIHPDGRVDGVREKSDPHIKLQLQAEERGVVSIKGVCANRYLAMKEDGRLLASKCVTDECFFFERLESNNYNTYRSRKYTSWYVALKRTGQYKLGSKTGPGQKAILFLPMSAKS
Concanavalin-A (Canavalia ensiformis), sequence (P02866 whole entry, looked up): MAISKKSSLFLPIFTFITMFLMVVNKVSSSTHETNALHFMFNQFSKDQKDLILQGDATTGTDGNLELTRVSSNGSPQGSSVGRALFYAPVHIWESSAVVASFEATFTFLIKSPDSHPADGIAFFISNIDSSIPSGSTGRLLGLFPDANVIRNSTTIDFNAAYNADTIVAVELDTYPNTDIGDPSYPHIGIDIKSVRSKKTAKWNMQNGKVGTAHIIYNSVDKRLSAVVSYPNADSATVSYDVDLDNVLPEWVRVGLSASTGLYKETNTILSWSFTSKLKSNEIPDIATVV
Albumin (Bos taurus), sequence (P02769 whole entry, looked up): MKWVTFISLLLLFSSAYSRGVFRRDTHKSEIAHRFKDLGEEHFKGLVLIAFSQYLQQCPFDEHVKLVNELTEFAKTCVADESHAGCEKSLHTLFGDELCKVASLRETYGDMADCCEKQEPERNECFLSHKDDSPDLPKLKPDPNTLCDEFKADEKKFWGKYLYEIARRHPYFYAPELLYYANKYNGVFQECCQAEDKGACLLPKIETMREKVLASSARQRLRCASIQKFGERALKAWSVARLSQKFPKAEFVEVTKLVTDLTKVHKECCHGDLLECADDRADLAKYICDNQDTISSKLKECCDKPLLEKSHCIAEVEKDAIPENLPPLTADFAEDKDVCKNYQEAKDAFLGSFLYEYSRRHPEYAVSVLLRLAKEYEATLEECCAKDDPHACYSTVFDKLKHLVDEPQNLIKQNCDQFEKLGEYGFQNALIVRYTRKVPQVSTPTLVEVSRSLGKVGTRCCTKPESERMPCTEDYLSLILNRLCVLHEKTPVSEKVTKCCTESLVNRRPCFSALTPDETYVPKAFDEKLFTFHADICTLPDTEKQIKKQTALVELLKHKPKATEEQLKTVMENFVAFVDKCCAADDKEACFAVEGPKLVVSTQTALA
Follistatin (Homo sapiens), sequence (P19883 whole entry, looked up): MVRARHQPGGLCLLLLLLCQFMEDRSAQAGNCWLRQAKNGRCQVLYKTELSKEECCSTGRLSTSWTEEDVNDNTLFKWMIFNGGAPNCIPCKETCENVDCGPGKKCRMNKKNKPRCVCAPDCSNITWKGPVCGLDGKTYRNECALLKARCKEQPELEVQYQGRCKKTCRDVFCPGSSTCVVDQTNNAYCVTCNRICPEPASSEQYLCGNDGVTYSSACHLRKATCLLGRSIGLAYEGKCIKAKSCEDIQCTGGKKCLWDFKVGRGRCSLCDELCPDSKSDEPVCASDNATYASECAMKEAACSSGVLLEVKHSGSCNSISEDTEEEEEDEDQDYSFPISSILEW

In the case of `COCCCNC(=O)[C@@]1(Cc2ccccc2CN=[N+]=[N-])N=C(c2ccc(OCCCO)cc2)O[C@H]1c1ccccc1`, the composite z-score (Albumin (Bos taurus)) is reported as 0.954, the composite Z-score [1] is reported as 0.443 (inactive) and the composite z-score [2] is reported as 0.269. The composite z-score [3] was -0.0006, the composite z-score [4] was 0.254 and the composite z-score [5] was 2.85. The composite z-score [6] was 0.832, the composite z-score (Sam68 (KHDRBS1)) was 1.3 and the composite z-score [7] was -0.751. The composite z-score [8] was 1.03, the composite z-score [9] was 1.75 and the composite z-score [10] was 1.23. For the same compound, the composite z-score [11] was 0.895, the composite z-score [12] was 0.991 and the composite z-score [13] was 1.25. It also gave a composite z-score [14] of 0.14, a z-score [15] of -0.0671 and a composite z-score (Lefty1) of 0.365. The composite z-score [16] was 0.73 and the z-score [17] was 0.094 (inactive).
With `C=C(C(=O)CC[C@@H](OC(C)=O)c1ccc(CO)o1)C(C)C` the composite z-score (Albumin (Bos taurus)) was -0.307, the composite Z-score [1] was 1.58 (inactive) and the composite z-score [2] was 0.706. For the same compound, the composite z-score [3] was -0.0911, the composite z-score [4] was 0.846 and the composite z-score [5] was 0.445. It also gave a composite z-score [6] of 0.119, a composite z-score (Sam68 (KHDRBS1)) of 0.285 and a composite z-score [7] of 0.8. The composite z-score [8] was 0.771, the composite z-score [9] was 0.922 and the composite z-score [10] was -0.218. For the same compound, the composite z-score [11] was -0.26, the composite z-score [12] was 0.454 and the composite z-score [13] was 1.33. For the same compound, the composite z-score [14] was 1.49, the z-score [15] was -0.246 and the composite z-score (Lefty1) was 1.59. The composite z-score [16] was -0.0963 and the z-score [17] was -1.76 (inactive).
In the case of `NC(=O)NCC#Cc1ccc2c(c1)[C@]1(C(=O)N2)[C@H](C(=O)NC[C@H](O)c2ccccc2)[C@H]2C(=O)O[C@H](c3ccccc3)[C@H](c3ccccc3)N2[C@@H]1c1ccc(OCCO)cc1`, the composite z-score (Albumin (Bos taurus)) is reported as -0.397, the composite Z-score [1] is reported as 0.491 (inactive) and the composite z-score [2] is reported as 0.233. For the same compound, the composite z-score [3] was -0.0449, the composite z-score [4] was 0.377 and the composite z-score [5] was 0.791. It also gave a composite z-score [6] of 0.587, a composite z-score (Sam68 (KHDRBS1)) of 1.01 and a composite z-score [7] of -0.0806. It also gave a composite z-score [8] of 0.798, a composite z-score [9] of -0.0888 and a composite z-score [10] of 1.05. It also gave a composite z-score [11] of -0.0193, a composite z-score [12] of 0.829 and a composite z-score [13] of 1.29. For the same compound, the composite z-score [14] was 0.177, the z-score [15] was -0.303 and the composite z-score (Lefty1) was -0.0126. For the same compound, the composite z-score [16] was 0.915 and the z-score [17] was -1.9 (inactive).
For `COCCOC(=O)N1C(=O)[C@@]2(c3cc(C#CC4=CCCCC4)ccc31)[C@H](c1ccccc1OCCO)N1[C@H](c3ccccc3)[C@H](c3ccccc3)OC(=O)[C@H]1[C@@H]2C(=O)N1CCCCCCC1`, the composite z-score (Albumin (Bos taurus)) was -0.0107, the composite Z-score [1] was 0.181 (inactive) and the composite z-score [2] was -0.582. For the same compound, the composite z-score [3] was -0.26, the composite z-score [4] was 0.592 and the composite z-score [5] was 2.23. The composite z-score [6] was 0.22, the composite z-score (Sam68 (KHDRBS1)) was 1.34 and the composite z-score [7] was 0.323. For the same compound, the composite z-score [8] was 0.592, the composite z-score [9] was 0.778 and the composite z-score [10] was 1.22. It also gave a composite z-score [11] of 0.724, a composite z-score [12] of 0.767 and a composite z-score [13] of 1.24. It also gave a composite z-score [14] of 1.14, a z-score [15] of -0.433 and a composite z-score (Lefty1) of 0.277. For the same compound, the composite z-score [16] was 0.405 and the z-score [17] was -0.22 (inactive).
In the case of `CN1C(=O)C2C=CC(C(O)c3cccc(O)c3)N(Nc3ccccc3)C2C1=O` (stereo not given), the composite z-score (Albumin (Bos taurus)) is reported as 0.976, the composite Z-score [1] is reported as 0.501 (inactive) and the composite z-score [2] is reported as 0.17. For the same compound, the composite z-score [3] was -0.14, the composite z-score [4] was 0.552 and the composite z-score [5] was 0.247. It also gave a composite z-score [6] of -0.279, a composite z-score (Sam68 (KHDRBS1)) of -0.172 and a composite z-score [7] of -0.246. The composite z-score [8] was 0.312, the composite z-score [9] was 0.71 and the composite z-score [10] was 0.545. The composite z-score [11] was 0.214, the composite z-score [12] was 0.441 and the composite z-score [13] was 0.214. It also gave a composite z-score [14] of -0.191, a z-score [15] of 1.19 and a composite z-score (Lefty1) of 0.152. The composite z-score [16] was 0.275 and the z-score [17] was 0.991 (inactive).
